Results as given in PubChem BioAssay (EPA / NIEHS).
Where “and” joins values, the source holds several entries; their conditions need not be identical. Identical values can stand only once. Calls of active or inactive are those of the source. Rule for the calls: active = hit-call score of the fitted dose curve at least 0.9, where 1 is the maximum; inactive = score below 0.9.

Columns and labels:
[1] = read-out: Thrombomodulin, THBD (gene 7056); assay: BSK_CASM3C_Thrombomodulin: BioMAP Diversity Plus: CASM3C Assay for Thrombomodulin Biomarker Activity (AID 2283051); conditions: primary human coronary artery smooth muscle cells; actives raise or lower the signal;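 note: thrombomodulin protein level measured by ELISA 24 h after dosing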
[2] = read-out: Tissue Factor, F3 (gene 2152); assay: BSK_CASM3C_TissueFactor: BioMAP Diversity Plus: CASM3C Assay for Tissue Factor Biomarker Activity (AID 2283052); conditions: primary human coronary artery smooth muscle cells; actives raise or lower the signal;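 note: cell surface tissue factor protein level read by ELISA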
[3] = read-out: Interferon-gamma inducible Protein 10 (IP10), CXCL10 (gene 3627); assay: BSK_hDFCGF_IP10: BioMAP Diversity Plus: hDFCGF Assay for Interferon-gamma inducible Protein 10 (IP10) Biomarker Activity (AID 2283053); conditions: primary human foreskin fibroblasts; actives raise or lower the signal
In short: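 Primary foreskin fibroblasts, human; 24 h compound exposure; IP-10 by ELISA; bidirectional fit vs DMSO.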

[4] = read-out: Urokinase-type plasminogen activator receptor (uPAR), PLAUR (gene 5329); assay: BSK_CASM3C_uPAR: BioMAP Diversity Plus: CASM3C Assay for Urokinase-type plasminogen activator receptor (uPAR) Biomarker Activity (AID 2283054); conditions: primary human coronary artery smooth muscle cells; actives raise or lower the signal;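 note: cell-surface uPAR protein level quantified by ELISA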
[5] = read-out: Vascular cell adhesion molecule 1 (VCAM1), VCAM1 (gene 7412); assay: BSK_CASM3C_VCAM1: BioMAP Diversity Plus: CASM3C Assay for Vascular cell adhesion molecule 1 (VCAM1) Biomarker Activity (AID 2283055); conditions: primary human coronary artery smooth muscle cells; actives raise or lower the signal;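 note: VCAM-1 protein level quantified by ELISA on the cells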
[6] = read-out: Collagen III, COL3A1 (gene 1281); assay: BSK_hDFCGF_CollagenIII: BioMAP Diversity Plus: hDFCGF Assay for Collagen III Biomarker Activity (AID 2283056); conditions: primary human foreskin fibroblasts; actives raise or lower the signal
In short: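 Human foreskin primary fibroblasts were exposed to test chemicals for 24 h, after which collagen III was quantified by ELISA. Activity was fitted bidirectionally against DMSO as negative control and baseline.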

[7] = read-out: Interleukin-8 (IL8), CXCL8 (gene 3576); assay: BSK_hDFCGF_IL8: BioMAP Diversity Plus: hDFCGF Assay for Interleukin-8 (IL8) Biomarker Activity (AID 2283058); conditions: primary human foreskin fibroblasts; actives raise or lower the signal
In short: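 hDFCGF human dermal fibroblasts; 24 h chemical exposure; IL-8 by ELISA; bidirectional curve fit vs DMSO baseline; gain or loss of signal scored.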

[8] = BSK_hDFCGF_Proliferation: Cell Proliferation Assessment in the BioMAP Diversity Plus: hDFCGF Assay (AID 2283059); conditions: primary human foreskin fibroblasts;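 note: curves fitted for both rise and fall of signal versus DMSO baseline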
In short: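 Total protein read at 560 nm after 0.1% SRB staining of TCA-fixed human skin fibroblasts, […]. Activity is fitted in both directions relative to DMSO as baseline.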

[9] = read-out: Macrophage colony-stimulating factor (MCSF), CSF1 (gene 1435); assay: BSK_hDFCGF_MCSF: BioMAP Diversity Plus: hDFCGF Assay for Macrophage colony-stimulating factor (MCSF) Biomarker Activity (AID 2283060); conditions: primary human foreskin fibroblasts; actives raise or lower the signal
In short: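 Human foreskin primary fibroblasts were treated with test chemical for 24 h, and M-CSF was then measured by ELISA. Data were fitted bidirectionally against DMSO as the negative control and activity baseline.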

[10] = BSK_hDFCGF_SRB: Viability Assessment in the BioMAP Diversity Plus: hDFCGF Assay (AID 2283061); conditions: primary human foreskin fibroblasts;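 note: cells exposed to compound for 24 h before the read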
In short: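 Human foreskin primary fibroblasts were treated with compound and assessed 24 h after dosing. Total protein was measured by sulforhodamine B staining (0.1% SRB after 10% TCA fixation, 560 nm read) as a cytotoxicity marker, with bidirectional fitting against DMSO baseline.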

[11] = read-out: Monokine induced gamma interferon (MIG), CXCL9 (gene 4283); assay: BSK_hDFCGF_MIG: BioMAP Diversity Plus: hDFCGF Assay for Monokine induced gamma interferon (MIG) Biomarker Activity (AID 2283063); conditions: primary human foreskin fibroblasts; actives raise or lower the signal
In short: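 ELISA read-out of MIG from primary human dermal fibroblasts 24 h post-dosing. Gain or loss of signal fitted bidirectionally, DMSO as baseline.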

[12] = read-out: Matrix Metallopeptidase 1 (MMP1), MMP1 (gene 4312); assay: BSK_hDFCGF_MMP1: BioMAP Diversity Plus: hDFCGF Assay for Matrix Metallopeptidase 1 (MMP1) Biomarker Activity (AID 2283064); conditions: primary human foreskin fibroblasts; actives raise or lower the signal
In short: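 hDFCGF primary fibroblasts (human foreskin); chemical added; 24 h; MMP1 by ELISA; bidirectional fit vs DMSO.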

[13] = read-out: Vascular cell adhesion molecule 1 (VCAM1), VCAM1 (gene 7412); assay: BSK_hDFCGF_VCAM1: BioMAP Diversity Plus: hDFCGF Assay for Vascular cell adhesion molecule 1 (VCAM1) Biomarker Activity (AID 2283065); conditions: primary human foreskin fibroblasts; actives raise or lower the signal;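 for AC50: VCAM-1 protein level quantified by ELISA after 24 h chemical exposure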
In short: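 Primary human foreskin fibroblasts (hDFCGF system) were dosed with chemical and VCAM-1 was measured by ELISA 24 h later. Bidirectional curve fitting used DMSO as negative control and activity baseline.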

[14] = read-out: Plasminogen activator inhibitor-1 (PAI1), SERPINE1 (gene 5054); assay: BSK_hDFCGF_PAI1: BioMAP Diversity Plus: hDFCGF Assay for Plasminogen activator inhibitor-1 (PAI1) Biomarker Activity (AID 2283066); conditions: primary human foreskin fibroblasts; actives raise or lower the signal
In short: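 Primary dermal fibroblasts (human foreskin), hDFCGF system; compound 24 h; PAI-1 by ELISA; bidirectional fit vs DMSO control.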

[15] = read-out: Intercellular Adhesion Molecule 1 (ICAM1), ICAM1 (gene 3383); assay: BSK_KF3CT_ICAM1: BioMAP Diversity Plus: KF3CT Assay for Intercellular Adhesion Molecule 1 (ICAM1) Biomarker Activity (AID 2283067); conditions: primary human keratinocytes with fibroblasts; actives raise or lower the signal
In short: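 Human keratinocyte plus foreskin fibroblast primary co-culture was exposed to chemical for 24 h. ICAM-1 was then quantified by ELISA, and the data were fit bidirectionally against DMSO as the negative control and baseline.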

[16] = read-out: Interferon-gamma inducible Protein 10 (IP10), CXCL10 (gene 3627); assay: BSK_KF3CT_IP10: BioMAP Diversity Plus: KF3CT Assay for Interferon-gamma inducible Protein 10 (IP10) Biomarker Activity (AID 2283068); conditions: primary human keratinocytes with fibroblasts; actives raise or lower the signal
In short: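 Human keratinocyte plus foreskin fibroblast primary co-culture exposed to test chemical for 24 h; IP-10 measured by ELISA. Concentration-response fitted bidirectionally against DMSO control as baseline.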

[17] = BSK_KF3CT_SRB: Viability Assessment in the BioMAP Diversity Plus: KF3CT Assay (AID 2283069); conditions: primary human keratinocytes with fibroblasts;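 note: fitted for both signal gain and loss against DMSO baseline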
In short: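 Keratinocytes co-cultured with foreskin fibroblasts (human primary); chemical added, 24 h; fix 10% TCA, stain 0.1% SRB, A560. Bidirectional fit vs DMSO.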

[18] = read-out: Interleukin-1 alpha (IL1a), IL1A (gene 3552); assay: BSK_KF3CT_IL1a: BioMAP Diversity Plus: KF3CT Assay for Interleukin-1 alpha (IL1a) Biomarker Activity (AID 2283070); conditions: primary human keratinocytes with fibroblasts; actives raise or lower the signal
In short: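 Chemicals were dosed onto co-cultured human keratinocytes and foreskin fibroblasts, IL-1a was quantified by ELISA at 24 h, and activity was fitted in both directions relative to DMSO controls.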

Measured: AC50

CC(C)c1ccc(C(C)C)cc1
active: [2] 35.5 µM | [4] 20 µM | [5] 32.6 µM | [8] 33.4 µM | [10] 36.1 µM | [14] 36.2 µM
inactive: all other assays above

Cc1ccc(Nc2ccc(O)c3c2C(=O)c2ccccc2C3=O)cc1
active: [8] 2.4 µM | [14] 1.61 µM
not listed: [17]
inactive: all other assays above

CCCCCCCCCC=O
active: [16] 11.9 µM
not listed: [17]
inactive: all other assays above

O=C(O)c1cn(C2CC2)c2cc(N3CCNCC3)c(F)cc2c1=O
not listed: [9] | [17]
inactive: all other assays above

OC[C@H]1O[C@H](O[C@]2(CCl)O[C@H](CCl)[C@@H](O)[C@@H]2O)[C@H](O)[C@@H](O)[C@H]1Cl
not listed: [17]
inactive: all other assays above

O=[N+]([O-])c1cc(C(F)(F)F)ccc1Cl
active: [8] 0.0171 µM
not listed: [17]
inactive: all other assays above

c1ccc2c(c1)c1cccc3ccc4cccc2c4c31
active: [18] 0.016 µM
not listed: [17]
inactive: all other assays above

Cc1ccc2n[nH]nc2c1
not listed: [17]
inactive: all other assays above

C=C(C)C(=O)O[C@H]1C[C@@H]2CC[C@@]1(C)C2(C)C
inactive: [1]
active: [2] 9.73 µM | [3] 35.2 µM | [4] 9.04 µM | [5] 12.1 µM | [6] 20 µM | [7] 35.3 µM | [8] 13.1 µM | [9] 28.4 µM | [11] 34.8 µM | [12] 34.8 µM | [13] 26.4 µM | [14] 12.8 µM | [15] 28.8 µM | [16] 16.9 µM | [18] 20 µM

CCCCC(CC)COCCC#N (centres undefined)
active: [3] 20 µM | [6] 24.1 µM | [8] 11.1 µM | [13] 7.05 µM | [16] 5.08 µM
not listed: [17]
inactive: all other assays above

Cc1cc(C2(c3cc(C)c(O)cc3C)OS(=O)(=O)c3ccccc32)c(C)cc1O
active: [14] 20 µM and 4.95 µM
not listed: [17]
inactive: all other assays above

CNC[C@H](O)c1cccc(O)c1
not listed: [17]
inactive: all other assays above

O=P(c1ccccc1)(c1ccccc1)c1ccccc1
not listed: [17]
inactive: all other assays above

c1ccc2sc(SN(C3CCCCC3)C3CCCCC3)nc2c1
active: [1] 3 µM | [8] 2.77 µM | [9] 0.951 µM | [10] 4.26 µM | [14] 2.8 µM
inactive: all other assays above

C=C[Si](OCC)(OCC)OCC
active: [8] 29.2 µM
not listed: [17]
inactive: all other assays above

NCCNCCN
not listed: [17]
inactive: all other assays above

CCCCC(CC)COC(=O)/C=C\C(=O)OCC(CC)CCCC (centres undefined)
active: [5] 20 µM | [8] 10.5 µM | [14] 7.23 µM
not listed: [17]
inactive: all other assays above

CC(=O)Nc1ccccc1O
active: [4] 0.124 µM
not listed: [17]
inactive: all other assays above

CCCCC/C=C/C=C/C=O
active: [2] 30.8 µM | [3] 14.5 µM | [4] 32.9 µM | [5] 20 µM | [6] 10.8 µM | [7] 30.1 µM | [8] 4.99 µM | [9] 10.7 µM | [10] 12.7 µM | [11] 25.1 µM | [12] 20 µM | [13] 6.87 µM | [14] 8.82 µM | [15] 29.3 µM | [16] 29.4 µM | [18] 29.5 µM
inactive: [1]

CCn1c2ccccc2c2cc(N)ccc21
active: [1] 2.7 µM | [13] 0.855 µM
not listed: [17]
inactive: all other assays above

CC1COc2ccccc2N1C(=O)C(Cl)Cl (centres undefined)
inactive: [1] | [3] | [7] | [9] | [11] | [15]
active: [2] 4.8 µM | [4] 7.08 µM | [5] 10.2 µM | [6] 0.0289 µM | [8] 8.61 µM | [10] 20 µM | [12] 20 µM | [13] 1.78 µM | [14] 0.0533 µM | [18] 0.629 µM

O=C1CCCCCCCCCCCCCCO1
inactive: [3] | [7] | [10] | [11] | [12] | [13] | [16] | [18]
active: [1] 27.8 µM | [2] 28.7 µM | [4] 31.9 µM | [5] 28 µM | [6] 11.4 µM | [8] 2.99 µM | [9] 9.4 µM | [14] 20 µM | [15] 17.9 µM

CCCCCCCCCCCCCCCCCC(=O)OCC(CC)CCCC (centres undefined)
not listed: [17]
inactive: all other assays above

CC(=O)OCCC(C)CC(C)(C)C (centres undefined)
not listed: [17]
inactive: all other assays above

Cc1ccc(O)c(C(C)(C)C)c1
inactive: [1] | [7]
active: [2] 36.3 µM | [3] 34.9 µM | [4] 20 µM | [5] 30 µM | [6] 30.4 µM | [8] 13.6 µM | [9] 30.9 µM | [10] 29.6 µM | [11] 36.7 µM | [12] 33.4 µM | [13] 39.1 µM | [14] 30.7 µM | [15] 34.3 µM | [16] 37.5 µM | [18] 28.9 µM

N#Cc1ccc(CC(=NNC(=O)Nc2ccc(OC(F)(F)F)cc2)c2cccc(C(F)(F)F)c2)cc1
inactive: all assays above

O=C(O)C[C@H](O)C[C@H](O)/C=C/c1c(C2CC2)nc2ccccc2c1-c1ccc(F)cc1
active: [1] 0.0287 µM | [2] 0.0041 µM | [5] 0.0041 µM | [8] 0.992 µM | [14] 2.96 µM
not listed: [17]
inactive: all other assays above
